Assay results taken from PubChem BioAssay (EPA / NIEHS).
Active and inactive are the calls of the source. The calls were made as follows: active = hit-call score of the fitted dose curve at least 0.9, where 1 is the maximum; inactive = score below 0.9.

Assay: APR_HepG2_StressKinase_24hr: Apredica 24-hour HepG2 Assay for Stress Kinase (AID 2282922)
Conditions: HepG2 stress kinase (phospho-c-Jun) imaging, actives raise or lower the signal
Description: APR_HepG2_24hr is a cell-based, multiplexed-readout assay that uses HepG2, a human liver cell line, with measurements taken at 24 hours after chemical dosing in a 384-well plate.APR_HepG2_StressKinase_24hr is one of 10 assay component(s) measured or calculated from the APR_HepG2_24hr assay. It is designed to make measurements of enzyme activity, a form of enzyme reporter, as detected with fluorescence intensity signals by HCS Fluorescent Imaging technology.Data from the assay component APR_HepG2_StressKinase_24hr was analyzed into 1 assay endpoint. This assay endpoint, APR_HepG2_StressKinase_24hr, was analyzed with bidirectional fitting relative to DMSO as the negative control and baseline of activity. Using a type of enzyme reporter, measures of protein for gain or loss-of-signal activity can be used to understand the signaling at the pathway-level as they relate to the gene . Furthermore, this assay endpoint can be referred to as a primary readout, because this assay has produced multiple assay endpoints where this one serves a signaling function. To generalize the intended target to other relatable targets, this assay endpoint is annotated to the cell cycle intended target family, where the subfamily is stress response.
Cells were treated with dimethyl sulfoxide (DMSO) as a solvent control at a final concentration of 0.5% v/v or with compounds in DMSO with a resulting final DMSO concentration of 0.5% v/v. Compound treatment was done at concentrations of 0.39, 0.78, 1.56, 3.12, 6.24, 12.5, 25, 50, 100, and 200 uM in duplicate on each plate. Cells were treated with compounds for 1, 24, or 72 hr. Carbonyl […] m-chloro-phenylhydrazone (CCCP) and taxol were used as positive controls for mitochondrial function and cytoskeletal stability, respectively; DMSO served as the negative control for this experiment. Cells were fixed by the direct addition of 50 uL formaldehyde in Hank's Balanced Salt Solution (HBSS) to a final concentration of 3.7%. After incubation in the fixation medium for 30 min at room temperature (293-298 K), cells were rinsed twice with HBSS and treated with cell permeabilization buffer (16 uL of 0.5% Triton X-100) for 10 min at room temperature (293-298 K) before labeling. For mitochondrial membrane potential and mitochondrial measurements, pre-fixed cells were incubated with 50 uL of MitoTracker Red CMXRos (Invitrogen) at a concentration of 250 nM for 30 min before fixation. In the remaining cases, post-fixed cells were labeled by incubation with a multiplexed mixture of primary antibodies in HBSS for 60 min at room temperature (293-298 K) to detect immunoreactivity of c-Jun (1:500), phospho-histone H3 (1:100), phospho-histone H2A.x (1:200), p53 (1:400), alpha-tubulin (1:200) and Hoechst 33342 (2 ug/mL). Cells were labeled for multiplexed imaging on two separate plates: a) Hoechst 33342, MitoTracker Red, phospho-histone H3, and alpha-tubulin, and b) Hoechst 33342, phospho-histone H2A.x, and c-Jun. A final rinse with HBSS (50 uL) was performed before analysis. The primary and secondary antibodies for the proteins were phospho-histone H3 (rabbit anti-phospho-histone H3 and FITC-donkey anti-rabbit IgG), phospho-histone H2A.x (mouse anti-phospho-histone H2A.x and FITC-donkey anti-mouse IgG), c-Jun (rabbit anti-phospho-c-Jun and Cy3-donkey anti-rabbit IgG), p53 (sheep anti-p53 and Cy5-donkey anti-sheep IgG), alpha-tubulin (mouse anti-alpha-tubulin and Cy5-donkey anti-mouse IgG). These antibodies are available as the CellCiphr HepG2 assay kit (Millipore).Digital images of each well were captured using a Cellomics ArrayScan VTI (Thermo Scientific Cellomics) (0.8 NA objective, 0.63x optical coupler, and XF-93 filter set) at 20x magnification. The images were acquired using the autofocus feature of the ArrayScan instrument, which entails the following steps. First, the camera focuses on channel 1 (Hoechst 33342), where nuclei are identified. Second, a Z offset of 1 um is used for capturing mitochondria (MitoTracker Red). […]

| Structure (SMILES) | outcome | AC50 |
| --- | --- | --- |
| Cc1ccc(-c2cc(C(F)(F)F)nn2-c2ccc(S(N)(=O)=O)cc2)cc1 | inactive | – |
| Cc1ccc(C(C)(C)C)c(O)c1 | inactive | – |
| N[C@@H](Cc1c[nH]c2ccccc12)C(=O)O | inactive | – |
| Cc1cc(Cc2ccc(N)c(C)c2)ccc1N | inactive | – |
| CC1=C(C)S(=O)(=O)CCS1(=O)=O | inactive | – |
| COc1ccc(OC(F)(F)F)cc1CN[C@H]1CCCN[C@H]1c1ccccc1 | inactive | – |
| CN(C)CCCN1c2ccccc2Sc2ccc(Cl)cc21 | – | 25.2 µM (active) |
| CCCCCCCCCCCCCCCCO | inactive | – |
| Nc1nc(=S)c2[nH]cnc2[nH]1 | inactive | – |
| CC(C)c1cccc(C(C)C)c1NC(=O)NS(=O)(=O)c1cc(C(C)(C)O)co1 | inactive | – |
| C/C=C/c1ccc(OC)cc1 | inactive | – |
| Oc1ccccc1O | inactive | – |
| c1ccc2occc2c1 | inactive | – |
| O=C(Oc1ccccc1)c1cccc(C(=O)Oc2ccccc2)c1 | inactive | – |
| O=Cc1ccccc1C=O | inactive | – |
| NC=O | inactive | – |
| O=C(O)c1[nH]n(-c2ccc(S(=O)(=O)O)cc2)c(=O)c1N=Nc1ccc(S(=O)(=O)O)cc1 | inactive | – |
| S=c1[nH]c2ccccc2s1 | inactive | – |
| CCCCc1nc2cccnc2n1Cc1ccc(-c2ccccc2-c2nnn[nH]2)cc1 | inactive | – |
| CC(=O)O | inactive | – |

| Structure (SMILES) | outcome | AC50 |
| --- | --- | --- |
| CCCCCCCCCCCCCCOS(=O)(=O)O | inactive | – |
| CC(=O)OCC(COC(C)=O)OC(C)=O | inactive | – |
| C=CCc1ccc(OC)c(OC)c1 | inactive | – |
| COC(=O)[C@H]1[C@H]2C[C@@H]3c4[nH]c5cc(OC)ccc5c4CCN3C[C@H]2C[C@@H](OC(=O)c2cc(OC)c(OC)c(OC)c2)[C@@H]1OC | – | 55.1 µM (active) |
| CCc1nc(N)nc(N)c1-c1ccc(Cl)cc1 | inactive | – |
| CC(COCC(C)OC(=O)c1ccccc1)OC(=O)c1ccccc1 (stereo not given) | inactive | – |
| CCCCCCCCCC[N+](C)(C)[O-] | inactive | – |
| CSc1ccc(Oc2ccc(S(N)(=O)=O)cc2CN(C)C)cc1C | inactive | – |
| C=CCCCCCCCCCCCC | inactive | – |
| Cc1cc(SC2=C(O)C[C@@](CCc3ccc(N)cc3)(C(C)C)OC2=O)c(C(C)(C)C)cc1CO | inactive | – |
| CN(C)CCCN(C)CCCN(C)C | inactive | – |
| CCC(C)N(C)C(=O)c1cc2ccccc2c(-c2ccccc2Cl)n1 (stereo not given) | – | 69.2 µM (active) |
| CC(C)NCC(O)c1ccc(O)c(O)c1 (stereo not given) | inactive | – |
| CC(C)(O)c1ccc(CNC(=O)c2cccnc2Oc2ccc(F)cc2)cc1 | inactive | – |
| O=C1NC(=O)C(c2ccccc2)(c2ccccc2)N1 | inactive | – |
| CCCC(=O)O | inactive | – |
| COC(=O)CCC(=O)OC | inactive | – |
| CCCCC(CC)COP(=O)(OCC(CC)CCCC)OCC(CC)CCCC (stereo not given) | inactive | – |
| CC(C)COC(=O)CCCCC(=O)OCC(C)C | inactive | – |
| NCCOCCOCCN | – | 100 µM (active) |
